This note sets out measurements from PubChem BioAssay (NCI).

Assay [1] can be described thus: NCI Yeast Anticancer Drug Screen. Data for the rad50 strain (AID 155).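 Note: 0% = growth of vehicle-only cultures of the same strain.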 The settings on record: S. cerevisiae rad50 strain growth inhibition, hits give high values. Summed up: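 Yeast carrying a defined DNA repair defect were exposed to test compounds, and growth was compared with vehicle-treated controls to give percent inhibition.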
Assay [2] is described as follows: NCI Yeast Anticancer Drug Screen. Data for the mec2-1 strain (AID 157). The settings on record: S. cerevisiae mec2-1 strain, hits give high values. The essentials: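 Cells of the genetically defined mec2-1 yeast strain are incubated with test compound. Inhibition of growth is calculated against vehicle-treated controls.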
Assay [3] in a line: NCI Yeast Anticancer Drug Screen. Data for the sgs1 mgt1 strain (AID 161).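 Note: 0% = growth of cultures given vehicle only.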 The settings on record: S. cerevisiae sgs1 mgt1 strain, hits give high values. Summed up: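 Inhibition of yeast growth, normalised to vehicle-treated controls, is reported for a strain bearing genetic alterations in DNA damage repair.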
Assay [4] in a line: NCI Yeast Anticancer Drug Screen. Data for the cln2 rad14 strain (AID 165).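 Note: 0% = growth equal to vehicle treated cultures.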 Particulars: S. cerevisiae cln2 rad14 strain, hits give high values. The essentials:
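The screen exposed genetically defined yeast (cln2 rad14) to test compounds and scored growth inhibition relative to vehicle-treated controls.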

A short description of assay [5]: NCI Yeast Anticancer Drug Screen. Data for the bub3 strain (AID 167). The settings on record: S. cerevisiae bub3 mutant strain, hits give high values. The essentials:
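Compounds were applied to a genetically altered yeast strain carrying a cell-cycle control defect. Growth inhibition was scored against vehicle-treated controls.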

Assay [6] can be described thus: NCI Yeast Anticancer Drug Screen. Data for the mlh1 rad18 strain (AID 175). The settings on record: S. cerevisiae mlh1 rad18 strain growth inhibition, hits give high values. Summed up: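 Compound-treated yeast growth, normalised to vehicle controls. Strain bears defined DNA repair mutations.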
The mark [7] stands for this setting: at 5.0 µM (retest, dose inferred, filed as 0.5).
[8] abbreviates: at 50.0 µM (retest, dose inferred, filed as 5.0).

About 79,000 compounds went through this panel and 15% of them were active in at least one assay; those are over-represented in the sample as a whole. Values without a mark were called inactive. Active and inactive are the calls of the source. Cut-off read from the data, not from the text of the source: active = growth inhibition above about 70%; inactive = the rest.

Turning to `CCN(CC)CCNc1ccc2ncn3c4c(OC)ccc(=O)c4c(O)c1c23`, the growth inhibition is 24% in assay [1] (setting [7]); 96% (active) in assay [1] (setting [8]); 25.4% in assay [1] (at 50.0 µM); 9% in assay [2] (setting [7]); 65% in assay [2] (setting [8]); 19.9% in assay [2] (at 50.0 µM). Further, the growth inhibition in assay [3] (setting [7]) is 3%; in assay [3] (setting [8]) it was 54%; in assay [3] (at 50.0 µM) it was 22.6%; in assay [4] (setting [7]), -1%; in assay [4] (setting [8]), 29%; in assay [4] (at 50.0 µM), -1.95%. The growth inhibition in assay [5] (setting [7]) is 9%; in assay [5] (setting [8]) it was 19%; in assay [5] (at 50.0 µM) it was -13.1%; in assay [6] (setting [7]), 9%; in assay [6] (setting [8]), 83% (active); in assay [6] (at 50.0 µM) it was 4.65%.

For the molecule `CCN(CC)CCC(=O)c1ccc2c3c(n(C)c2c1)CCCC3`, the growth inhibition in assay [1] (setting [7]) is 0%; in assay [1] (setting [8]) it was 9%; in assay [1] (at 50.0 µM), 95.8% (active); in assay [2] (setting [7]), 0%; in assay [2] (setting [8]), 9%; in assay [2] (at 50.0 µM), 25.2%. The growth inhibition is -4% in assay [3] (setting [7]); 26% in assay [3] (setting [8]); 83.8% (active) in assay [3] (at 50.0 µM); -5% in assay [4] (setting [7]); 22% in assay [4] (setting [8]); 5.85% in assay [4] (at 50.0 µM). Besides, the growth inhibition was -5% in assay [5] (setting [7]); 42% in assay [5] (setting [8]); 96.3% (active) in assay [5] (at 50.0 µM); 3% in assay [6] (setting [7]); 21% in assay [6] (setting [8]); 78.7% (active) in assay [6] (at 50.0 µM).

Regarding `CC(C)(COC(=O)Nc1cccc(Cl)c1)[N+](=O)[O-]`, the growth inhibition in assay [1] (setting [7]) was 2%; in assay [1] (setting [8]), 15%; in assay [1] (at 50.0 µM) it was 88.3% (active); in assay [2] (setting [7]), -3%; in assay [2] (setting [8]) it was 6%; in assay [2] (at 50.0 µM) it was 5.6%. Besides, the growth inhibition in assay [3] (setting [7]) was -1%; in assay [3] (setting [8]), 3%; in assay [3] (at 50.0 µM), 53.3%; in assay [4] (setting [7]) it was -41%; in assay [4] (setting [8]), -3%; in assay [4] (at 50.0 µM), -33.5%. The growth inhibition in assay [5] (setting [7]) is -1%; in assay [5] (setting [8]), 3%; in assay [5] (at 50.0 µM) it was 65.7%; in assay [6] (setting [7]), -1%; in assay [6] (setting [8]), 6%; in assay [6] (at 50.0 µM) it was 82.6% (active).

For the molecule `O=C(/C=N/O)c1c(-c2ccccc2)[nH]c(-c2ccccc2)c1-c1ccccc1`, the growth inhibition in assay [1] (setting [7]) was 4%; in assay [1] (setting [8]), 75% (active); in assay [1] (at 50.0 µM) it was 94.2% (active); in assay [2] (setting [7]), 5%; in assay [2] (setting [8]), 77% (active); in assay [2] (at 50.0 µM) it was 77.8% (active). In addition, the growth inhibition in assay [3] (setting [7]) was 7%; in assay [3] (setting [8]) it was 90% (active); in assay [3] (at 50.0 µM), 96.3% (active); in assay [4] (setting [7]) it was 1%; in assay [4] (setting [8]), 33%; in assay [4] (at 50.0 µM) it was 91% (active). For the same molecule, the growth inhibition in assay [5] (setting [7]) was 11%; in assay [5] (setting [8]), 13%; in assay [5] (at 50.0 µM) it was 85.7% (active); in assay [6] (setting [7]), 31%; in assay [6] (setting [8]), 93% (active); in assay [6] (at 50.0 µM) it was 96% (active).

Regarding `Cc1cc(C(O)(c2cc(C)c(O)c(C(=O)O)c2)c2cc(C)c(O)c(C(=O)O)c2)cc(C(=O)O)c1O`, the growth inhibition is 2% in assay [1] (setting [7]); -5% in assay [1] (setting [8]); 12.4% in assay [1] (at 50.0 µM); 2% in assay [2] (setting [7]); -11% in assay [2] (setting [8]); -18% in assay [2] (at 50.0 µM). Moreover, the growth inhibition in assay [3] (setting [7]) is 0%; in assay [3] (setting [8]) it was 1%; in assay [3] (at 50.0 µM), 5.35%; in assay [4] (setting [7]), 6%; in assay [4] (setting [8]), -5%; in assay [4] (at 50.0 µM), 21.9%. For the same molecule, the growth inhibition in assay [5] (setting [7]) is -43%; in assay [5] (setting [8]), -3%; in assay [5] (at 50.0 µM), -11.7%; in assay [6] (setting [7]), 2%; in assay [6] (setting [8]), -9%; in assay [6] (at 50.0 µM), 10.3%.

For the molecule `O=C(c1ccccc1)c1ccc2cccc(O)c2n1`, the growth inhibition in assay [1] (setting [7]) is 19%; in assay [1] (setting [8]), 63%; in assay [1] (at 50.0 µM), 88.8% (active); in assay [2] (setting [7]), -18%; in assay [2] (setting [8]) it was 31%; in assay [2] (at 50.0 µM), 91.5% (active). The growth inhibition in assay [3] (setting [7]) is -11%; in assay [3] (setting [8]) it was 55%; in assay [3] (at 50.0 µM), 90.8% (active); in assay [4] (setting [7]) it was 5%; in assay [4] (setting [8]) it was 34%; in assay [4] (at 50.0 µM), 88.8% (active). Besides, the growth inhibition in assay [5] (setting [7]) is -21%; in assay [5] (setting [8]), 77% (active); in assay [5] (at 50.0 µM) it was 91.7% (active); in assay [6] (setting [7]) it was -19%; in assay [6] (setting [8]), 77% (active); in assay [6] (at 50.0 µM) it was 89.4% (active).

For `Cc1cccc(N2C(c3ccccc3)c3ccc(C)cc3NS2=O)c1` (configuration not stated), the growth inhibition was 2% in assay [1] (setting [7]); -1% in assay [1] (setting [8]); 98.7% (active) in assay [1] (at 50.0 µM); 2% in assay [2] (setting [7]); -2% in assay [2] (setting [8]); 98.8% (active) in assay [2] (at 50.0 µM). Also, the growth inhibition in assay [3] (setting [7]) is 1%; in assay [3] (setting [8]) it was -2%; in assay [3] (at 50.0 µM), 99.1% (active); in assay [4] (setting [7]) it was 1%; in assay [4] (setting [8]) it was 1%; in assay [4] (at 50.0 µM) it was 98.7% (active). The growth inhibition in assay [5] (setting [7]) is -2%; in assay [5] (setting [8]) it was -1%; in assay [5] (at 50.0 µM) it was 99.2% (active); in assay [6] (setting [7]), -4%; in assay [6] (setting [8]), -7%; in assay [6] (at 50.0 µM), 99.2% (active).

Regarding `Oc1ccc2c(c1)Cc1ccccc1-2`, the growth inhibition in assay [1] (setting [7]) is 1%; in assay [1] (setting [8]), 70% (active); in assay [1] (at 50.0 µM) it was 93.2% (active); in assay [2] (setting [7]), 0%; in assay [2] (setting [8]), 28%; in assay [2] (at 50.0 µM) it was 87.1% (active). Moreover, the growth inhibition was 1% in assay [3] (setting [7]); 28% in assay [3] (setting [8]); 53% in assay [3] (at 50.0 µM); -8% in assay [4] (setting [7]); 70% (active) in assay [4] (setting [8]); 88.3% (active) in assay [4] (at 50.0 µM). Besides, the growth inhibition in assay [5] (setting [7]) was -2%; in assay [5] (setting [8]), 82% (active); in assay [5] (at 50.0 µM), 98.2% (active); in assay [6] (setting [7]) it was -1%; in assay [6] (setting [8]) it was 72% (active); in assay [6] (at 50.0 µM), 93.1% (active).

For `CCCCCCCCCCCCCCCCCCOC(=O)C(N)CCCCN` (configuration not stated), the growth inhibition in assay [1] (setting [7]) is 2%; in assay [1] (setting [8]), 98% (active); in assay [1] (at 50.0 µM) it was 98.3% (active); in assay [2] (setting [7]) it was -3%; in assay [2] (setting [8]), 97% (active); in assay [2] (at 50.0 µM) it was 98.8% (active). In addition, the growth inhibition in assay [3] (setting [7]) is 3%; in assay [3] (setting [8]), 97% (active); in assay [3] (at 50.0 µM), 50.5%; in assay [4] (setting [7]) it was -7%; in assay [4] (setting [8]), 87% (active); in assay [4] (at 50.0 µM), 96.7% (active). Further, the growth inhibition in assay [5] (setting [7]) was -7%; in assay [5] (setting [8]) it was 96% (active); in assay [5] (at 50.0 µM), 98.2% (active); in assay [6] (setting [7]), -5%; in assay [6] (setting [8]), 96% (active); in assay [6] (at 50.0 µM), 98.3% (active).
